Laboratory results published in publication PMC7862700, “An all-to-all approach to the identification of sequence-specific readers for epigenetic DNA modifications on cytosine”.

Experiments:
Assay in all cases: DAPPL (digital affinity profiling via proximity ligation, sequencing); 10 mM Tris-HCl pH 7.5, 50 mM NaCl, 1 mM DTT, 4% glycerol, room temperature, 30 min; GST-TFs on glutathione beads, 16-mer random dsDNA library, 0.1% formaldehyde crosslink after washing; high values mean tight binding
Details in all cases: protein: recombinant; tags: N-terminal GST; dsDNA, one strand shown
ELF4 = ELF4 (Homo sapiens, UniProt Q99607 1-663)
Sequence of ELF4 (Q99607 whole entry, the tested form may be a part): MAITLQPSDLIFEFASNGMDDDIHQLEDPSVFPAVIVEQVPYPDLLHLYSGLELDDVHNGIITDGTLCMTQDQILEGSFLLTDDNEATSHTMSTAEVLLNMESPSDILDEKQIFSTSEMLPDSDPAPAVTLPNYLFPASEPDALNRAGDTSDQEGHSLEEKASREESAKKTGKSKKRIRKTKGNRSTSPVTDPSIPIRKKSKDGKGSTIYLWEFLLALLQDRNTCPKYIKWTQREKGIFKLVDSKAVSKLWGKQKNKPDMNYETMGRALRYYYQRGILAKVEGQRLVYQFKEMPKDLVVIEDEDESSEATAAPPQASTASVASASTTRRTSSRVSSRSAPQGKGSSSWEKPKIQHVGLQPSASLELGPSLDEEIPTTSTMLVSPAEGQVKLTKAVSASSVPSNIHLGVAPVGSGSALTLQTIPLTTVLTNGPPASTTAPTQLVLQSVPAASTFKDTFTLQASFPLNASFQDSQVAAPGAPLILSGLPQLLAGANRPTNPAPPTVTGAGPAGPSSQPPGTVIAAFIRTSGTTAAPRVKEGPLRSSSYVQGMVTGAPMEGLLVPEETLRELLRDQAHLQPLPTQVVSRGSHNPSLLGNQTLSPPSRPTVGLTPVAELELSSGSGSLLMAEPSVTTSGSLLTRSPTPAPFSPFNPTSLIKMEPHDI
Summary of the method: (§1)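 Binding signal is each hexamer's read frequency for a factor divided by its frequency in the tag-only sample. The factors were GST-fused human transcription factors from yeast, captured on glutathione beads, DNA-barcoded and pooled with that sample. Pools were incubated with 200 nmole of a random double-stranded 16-mer DNA library in Tris/NaCl/DTT/glycerol buffer at room temperature for 30 min, then washed, crosslinked with 0.1% formaldehyde, proximity-ligated with BsaI/T4 ligase (1 h, 37 °C), PCR-amplified and sequenced on an Illumina NextSeq500.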

ETV2 = target: T1, ETV2 (Homo sapiens, UniProt O00321 1-342)
T1 sequence: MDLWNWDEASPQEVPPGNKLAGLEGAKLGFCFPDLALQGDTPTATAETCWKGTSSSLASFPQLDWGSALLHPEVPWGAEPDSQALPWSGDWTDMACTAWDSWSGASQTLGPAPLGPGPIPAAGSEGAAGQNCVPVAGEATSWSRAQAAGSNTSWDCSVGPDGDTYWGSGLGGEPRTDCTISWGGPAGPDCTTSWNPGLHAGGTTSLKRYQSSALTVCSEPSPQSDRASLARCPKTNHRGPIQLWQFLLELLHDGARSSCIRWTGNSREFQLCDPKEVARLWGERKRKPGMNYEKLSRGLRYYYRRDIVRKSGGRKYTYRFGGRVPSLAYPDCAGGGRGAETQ
Summary of the method: as §1

ELF3 = target: T2, ELF3 (Homo sapiens, UniProt P78545 1-371)
T2 sequence: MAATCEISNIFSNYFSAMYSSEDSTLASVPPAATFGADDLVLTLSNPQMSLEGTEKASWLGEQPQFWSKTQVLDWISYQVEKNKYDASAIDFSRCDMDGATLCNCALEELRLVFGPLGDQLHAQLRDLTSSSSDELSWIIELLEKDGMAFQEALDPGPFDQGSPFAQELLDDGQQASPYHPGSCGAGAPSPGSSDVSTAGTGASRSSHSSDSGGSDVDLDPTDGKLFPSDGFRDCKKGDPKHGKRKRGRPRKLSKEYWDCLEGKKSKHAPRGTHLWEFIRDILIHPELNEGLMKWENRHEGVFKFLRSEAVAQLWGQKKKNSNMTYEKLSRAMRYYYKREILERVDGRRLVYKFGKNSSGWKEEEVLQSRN
Summary of the method: as §1

ETV1 = ETV1 (Homo sapiens, UniProt P50549 1-477)
Sequence of ETV1 (P50549 whole entry): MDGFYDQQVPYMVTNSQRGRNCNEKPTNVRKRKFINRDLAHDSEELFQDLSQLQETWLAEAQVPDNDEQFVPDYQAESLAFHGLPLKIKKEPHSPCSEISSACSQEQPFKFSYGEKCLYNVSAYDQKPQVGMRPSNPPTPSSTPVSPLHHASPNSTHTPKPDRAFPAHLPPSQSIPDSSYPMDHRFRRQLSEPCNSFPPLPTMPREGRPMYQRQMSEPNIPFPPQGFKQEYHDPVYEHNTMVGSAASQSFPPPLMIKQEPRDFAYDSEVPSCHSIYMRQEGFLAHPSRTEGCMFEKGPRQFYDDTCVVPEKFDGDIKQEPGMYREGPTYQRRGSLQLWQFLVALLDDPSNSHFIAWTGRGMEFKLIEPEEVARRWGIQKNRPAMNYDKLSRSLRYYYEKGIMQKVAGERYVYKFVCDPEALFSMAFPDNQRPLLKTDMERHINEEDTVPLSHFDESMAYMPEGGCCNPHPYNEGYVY
Summary of the method: as §1

ERF = target: T3, ERF (Homo sapiens, UniProt P50548 1-548)
T3 sequence: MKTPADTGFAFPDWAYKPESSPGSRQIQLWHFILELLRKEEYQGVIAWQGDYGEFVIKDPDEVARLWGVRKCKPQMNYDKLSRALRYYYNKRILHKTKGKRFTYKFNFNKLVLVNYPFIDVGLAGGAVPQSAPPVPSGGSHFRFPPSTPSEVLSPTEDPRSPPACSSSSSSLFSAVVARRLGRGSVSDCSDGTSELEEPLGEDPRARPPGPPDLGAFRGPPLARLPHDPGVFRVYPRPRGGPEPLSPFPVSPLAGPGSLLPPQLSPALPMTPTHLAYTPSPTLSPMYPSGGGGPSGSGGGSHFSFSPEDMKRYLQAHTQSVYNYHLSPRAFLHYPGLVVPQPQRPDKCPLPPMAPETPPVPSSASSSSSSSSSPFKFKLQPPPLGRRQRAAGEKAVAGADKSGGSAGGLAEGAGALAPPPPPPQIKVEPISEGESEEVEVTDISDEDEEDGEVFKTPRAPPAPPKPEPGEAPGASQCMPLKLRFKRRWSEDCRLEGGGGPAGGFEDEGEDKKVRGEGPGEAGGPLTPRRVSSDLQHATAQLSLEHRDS
Summary of the method: as §1

ETV3L = target: T4, ETV3L (Homo sapiens, UniProt Q6ZN32 1-361)
T4 sequence: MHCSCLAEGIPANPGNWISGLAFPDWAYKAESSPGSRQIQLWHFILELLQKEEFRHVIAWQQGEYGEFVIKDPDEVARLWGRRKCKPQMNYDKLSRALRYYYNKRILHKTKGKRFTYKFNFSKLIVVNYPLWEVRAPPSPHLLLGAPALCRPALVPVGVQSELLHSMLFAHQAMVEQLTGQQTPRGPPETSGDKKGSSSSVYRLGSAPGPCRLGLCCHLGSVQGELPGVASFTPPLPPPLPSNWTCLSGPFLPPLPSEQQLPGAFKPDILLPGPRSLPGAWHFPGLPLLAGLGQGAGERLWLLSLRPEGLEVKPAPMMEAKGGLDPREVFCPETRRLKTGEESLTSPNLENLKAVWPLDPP
Summary of the method: as §1

ETS2 = target: T5, ETS2 (Homo sapiens, UniProt P15036 1-469)
T5 sequence: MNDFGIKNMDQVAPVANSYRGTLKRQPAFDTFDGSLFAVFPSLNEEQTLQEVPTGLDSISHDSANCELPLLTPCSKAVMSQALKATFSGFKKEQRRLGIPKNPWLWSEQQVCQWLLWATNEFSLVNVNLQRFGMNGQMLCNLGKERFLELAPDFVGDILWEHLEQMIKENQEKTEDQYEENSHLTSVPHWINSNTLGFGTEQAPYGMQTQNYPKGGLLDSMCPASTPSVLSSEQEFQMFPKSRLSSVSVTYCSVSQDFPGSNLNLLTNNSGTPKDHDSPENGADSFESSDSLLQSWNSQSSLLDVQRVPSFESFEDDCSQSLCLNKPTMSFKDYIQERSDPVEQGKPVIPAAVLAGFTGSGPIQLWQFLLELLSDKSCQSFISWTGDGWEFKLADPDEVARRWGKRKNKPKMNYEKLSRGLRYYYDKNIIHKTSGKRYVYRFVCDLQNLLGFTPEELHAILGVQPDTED
Summary of the method: as §1

ETV7 = target: T6, ETV7 (Homo sapiens, UniProt Q9Y603 1-341)
T6 sequence: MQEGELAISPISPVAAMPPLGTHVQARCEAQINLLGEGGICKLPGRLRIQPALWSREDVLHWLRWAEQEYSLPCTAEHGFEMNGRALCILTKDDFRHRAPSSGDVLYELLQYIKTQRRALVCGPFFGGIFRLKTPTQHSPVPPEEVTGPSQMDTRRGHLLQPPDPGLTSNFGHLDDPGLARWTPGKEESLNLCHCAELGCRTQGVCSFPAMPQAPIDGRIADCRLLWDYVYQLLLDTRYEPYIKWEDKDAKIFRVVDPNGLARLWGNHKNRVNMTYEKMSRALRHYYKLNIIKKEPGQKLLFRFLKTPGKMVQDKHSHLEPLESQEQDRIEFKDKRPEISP
Summary of the method: as §1

ETV3 = target: T7, ETV3 (Homo sapiens, UniProt P41162-2 1-143)
T7 sequence: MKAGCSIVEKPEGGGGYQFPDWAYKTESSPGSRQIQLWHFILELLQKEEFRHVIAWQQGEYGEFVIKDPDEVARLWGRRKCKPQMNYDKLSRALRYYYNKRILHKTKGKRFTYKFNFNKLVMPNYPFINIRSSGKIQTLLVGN
Summary of the method: as §1

ETV6 = ETV6 (Homo sapiens, UniProt P41212 1-452)
Sequence of ETV6 (P41212 whole entry): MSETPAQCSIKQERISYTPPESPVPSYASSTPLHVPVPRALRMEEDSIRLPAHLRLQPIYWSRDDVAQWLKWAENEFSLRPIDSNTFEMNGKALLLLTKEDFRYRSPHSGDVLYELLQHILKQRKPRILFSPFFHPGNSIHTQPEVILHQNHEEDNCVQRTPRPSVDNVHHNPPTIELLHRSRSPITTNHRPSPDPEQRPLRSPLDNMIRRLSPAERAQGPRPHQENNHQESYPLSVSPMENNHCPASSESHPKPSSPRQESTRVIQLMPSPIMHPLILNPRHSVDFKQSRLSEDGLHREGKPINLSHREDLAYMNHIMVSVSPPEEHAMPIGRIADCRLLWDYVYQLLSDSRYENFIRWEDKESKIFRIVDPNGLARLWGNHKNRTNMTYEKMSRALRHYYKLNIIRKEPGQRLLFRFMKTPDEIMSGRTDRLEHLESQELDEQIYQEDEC
Summary of the method: as §1

CATTGT
binding signal (ELF4): 1.14 fold enrichment (6-mer frequency, TF over GST control)
binding signal (ETV2): 1.11 fold enrichment (6-mer frequency, TF over GST control)
binding signal (ELF3): 1.02 fold enrichment (6-mer frequency, TF over GST control)
binding signal (ETV1): 1.14 fold enrichment (6-mer frequency, TF over GST control)
binding signal (ERF): 1.12 fold enrichment (6-mer frequency, TF over GST control)
binding signal (ETV3L): 1.19 fold enrichment (6-mer frequency, TF over GST control)
binding signal (ETS2): 1.07 fold enrichment (6-mer frequency, TF over GST control)
binding signal (ETV7): 1.11 fold enrichment (6-mer frequency, TF over GST control)
binding signal (ETV3): 1.16 fold enrichment (6-mer frequency, TF over GST control)
binding signal (ETV6): 1.15 fold enrichment (6-mer frequency, TF over GST control)
